# In PubChem BioAssay (EPA / NIEHS):
# The source made the active and inactive calls. How the source made its calls: active means hit-call score of the fitted dose curve at least 0.9, where 1 is the maximum; inactive means score below 0.9.
# Test: APR_HepG2_NuclearSize_24hr: Apredica 24-hour HepG2 Assay for Nuclear Size (AID 2282907)
# Settings: high-content imaging, actives raise or lower the signal
# Procedure: APR_HepG2_24hr is a cell-based, multiplexed-readout assay that uses HepG2, a human liver cell line, with measurements taken at 24 hours after chemical dosing in a 384-well plate.APR_HepG2_NuclearSize_24hr is one of 10 assay component(s) measured or calculated from the APR_HepG2_24hr assay. It is designed to make measurements of cell phenotype, a form of morphology reporter, as detected with fluorescence intensity signals by HCS Fluorescent Imaging technology.Data from the assay component APR_HepG2_NuclearSize_24hr was analyzed into 1 assay endpoint. This assay endpoint, APR_HepG2_NuclearSize_24hr, was analyzed with bidirectional fitting relative to DMSO as the negative control and baseline of activity. Using a type of morphology reporter, measures of all nuclear dna for gain or loss-of-signal activity can be used to understand the signaling at the nuclear-level. Furthermore, this assay endpoint can be referred to as a primary readout, because this assay has produced multiple assay endpoints where this one serves a signaling function. To generalize the intended target to other relatable targets, this assay endpoint is annotated to the cell morphology intended target family, where the subfamily is organelle conformation.
# Cells were treated with dimethyl sulfoxide (DMSO) as a solvent control at a final concentration of 0.5% v/v or with compounds in DMSO with a resulting final DMSO concentration of 0.5% v/v. Compound treatment was done at concentrations of 0.39, 0.78, 1.56, 3.12, 6.24, 12.5, 25, 50, 100, and 200 uM in duplicate on each plate. Cells were treated with compounds for 1, 24, or 72 hr. Carbonyl […] m-chloro-phenylhydrazone (CCCP) and taxol were used as positive controls for mitochondrial function and cytoskeletal stability, respectively; DMSO served as the negative control for this experiment. Cells were fixed by the direct addition of 50 uL formaldehyde in Hank's Balanced Salt Solution (HBSS) to a final concentration of 3.7%. After incubation in the fixation medium for 30 min at room temperature (293-298 K), cells were rinsed twice with HBSS and treated with cell permeabilization buffer (16 uL of 0.5% Triton X-100) for 10 min at room temperature (293-298 K) before labeling. For mitochondrial membrane potential and mitochondrial measurements, pre-fixed cells were incubated with 50 uL of MitoTracker Red CMXRos (Invitrogen) at a concentration of 250 nM for 30 min before fixation. In the remaining cases, post-fixed cells were labeled by incubation with a multiplexed mixture of primary antibodies in HBSS for 60 min at room temperature (293-298 K) to detect immunoreactivity of c-Jun (1:500), phospho-histone H3 (1:100), phospho-histone H2A.x (1:200), p53 (1:400), alpha-tubulin (1:200) and Hoechst 33342 (2 ug/mL). Cells were labeled for multiplexed imaging on two separate plates: a) Hoechst 33342, MitoTracker Red, phospho-histone H3, and alpha-tubulin, and b) Hoechst 33342, phospho-histone H2A.x, and c-Jun. A final rinse with HBSS (50 uL) was performed before analysis. The primary and secondary antibodies for the proteins were phospho-histone H3 (rabbit anti-phospho-histone H3 and FITC-donkey anti-rabbit IgG), phospho-histone H2A.x (mouse anti-phospho-histone H2A.x and FITC-donkey anti-mouse IgG), c-Jun (rabbit anti-phospho-c-Jun and Cy3-donkey anti-rabbit IgG), p53 (sheep anti-p53 and Cy5-donkey anti-sheep IgG), alpha-tubulin (mouse anti-alpha-tubulin and Cy5-donkey anti-mouse IgG). These antibodies are available as the CellCiphr HepG2 assay kit (Millipore).Digital images of each well were captured using a Cellomics ArrayScan VTI (Thermo Scientific Cellomics) (0.8 NA objective, 0.63x optical coupler, and XF-93 filter set) at 20x magnification. The images were acquired using the autofocus feature of the ArrayScan instrument, which entails the following steps. First, the camera focuses on channel 1 (Hoechst 33342), where nuclei are identified. Second, a Z offset of 1 um is used for capturing mitochondria (MitoTracker Red). […]
row,Compound,outcome
1,CCCCN(CC)c1c([N+](=O)[O-])cc(C(F)(F)F)cc1[N+](=O)[O-],inactive
2,CCCOc1nn(C(=O)NS(=O)(=O)c2ccccc2C(=O)OC)c(=O)n1C,inactive
3,CCC(=O)Nc1ccc(Cl)c(Cl)c1,inactive
4,CC(C)[C@H](C(=O)O[C@H](C#N)c1cccc(Oc2ccccc2)c1)c1ccc(Cl)cc1,inactive
5,CCOP(=S)(OCC)OC(Cl)C(Cl)(Cl)Cl (stereo not given),inactive
6,CNC(=O)Oc1cccc2c1OC(C)(C)O2,inactive
7,CCCCOC(=O)[C@@H](C)Oc1ccc(Oc2ccc(C#N)cc2F)cc1,inactive
8,CC(C)N(C(=O)SCC(Cl)=C(Cl)Cl)C(C)C,inactive
9,COc1cccc(C(=O)NN(C(=O)c2cc(C)cc(C)c2)C(C)(C)C)c1C,inactive
10,CCC(CC)Nc1c([N+](=O)[O-])cc(C)c(C)c1[N+](=O)[O-],inactive
11,CC(Oc1cccc(Cl)c1)C(=O)O (stereo not given),inactive
12,N#CSCSC#N,inactive
13,CNC(=O)ON=C(C)SC,inactive
14,CCOP(=O)(SC(C)CC)N1CCSC1=O (stereo not given),inactive
15,FC(F)C(F)(F)OCC(Cn1cncn1)c1ccc(Cl)cc1Cl (stereo not given),inactive
16,CNC(=O)ON=C(SC)C(=O)N(C)C,inactive
17,CCOP(=S)(OCC)Oc1ccc2c(C)c(Cl)c(=O)oc2c1,inactive
18,CSc1nc(NC(C)C)nc(NC(C)C)n1,inactive
19,O=c1ccc(=O)[nH][nH]1,inactive
20,COP(=O)(OC)C(O)C(Cl)(Cl)Cl (stereo not given),inactive

row,Compound,outcome
1,CCCCSP(=O)(SCCCC)SCCCC,inactive
2,CSC1=N[C@@](C)(c2ccccc2)C(=O)N1Nc1ccccc1,inactive
3,CCOP(=S)(OCC)SCCSCC,inactive
4,C#CC(C)(C)NC(=O)c1cc(Cl)cc(Cl)c1,inactive
5,CCNc1nc(Cl)nc(NC(C)(C)C#N)n1,inactive
6,CCCSP(=O)(OCC)SCCC,inactive
7,CCOP(=S)(Oc1cnc(C(C)(C)C)nc1)OC(C)C (stereo not given),inactive
8,C=C(C)[C@H]1Cc2c(ccc3c2O[C@@H]2COc4cc(OC)c(OC)cc4[C@@H]2C3=O)O1,inactive
9,CON=C(C(=O)OC)c1ccccc1CON=C(C)c1cccc(C(F)(F)F)c1,inactive
10,C[N+]1(C)CCCCC1,inactive
11,CN(C)NC(=O)CCC(=O)O,inactive
12,CCOC(=O)CC(SP(=O)(OC)OC)C(=O)OCC (stereo not given),inactive
13,CCOC(=O)COc1cc(-c2nn(C)c(OC(F)F)c2Cl)c(F)cc1Cl,inactive
14,CCc1cccc(CC)c1N(COC)C(=O)CCl,inactive
15,CCCOCC(=Nc1ccc(Cl)cc1C(F)(F)F)n1ccnc1,inactive
16,CCOP(=S)(OCC)Oc1cc(C)nc(C(C)C)n1,inactive
17,COP(=O)(OC)OC(Br)C(Cl)(Cl)Br (stereo not given),inactive
18,CC(C1CC1)C(O)(Cn1cncn1)c1ccc(Cl)cc1 (stereo not given),inactive
19,CCCSP(=O)(OCC)Oc1ccc(Br)cc1Cl (stereo not given),inactive
20,CCc1cccc(C)c1N(C(=O)CCl)C(C)COC (stereo not given),inactive
